Screening results deposited in PubChem by several laboratories.
A selection: hits, their analogues and other compounds. The true share with any hit is near 2.5%.
MCL1 BIM primary – MCL1-BIM-BH3 interaction inhibition (human) | GST-MCL1 / FITC-Bim-BH3 fluorescence polarization | 0.68% of 320,000 active | inhibition, % at 10.9 µM | Q07820;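 active = inhibition above the mean inhibition of all tested compounds plus 3 SD, set per campaign, cut at about 40% in these data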;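 note: 0% = DMSO wells and 100% = unlabeled Bim-BH3 peptide control; higher means more loss of mP so more displacement of Bim peptide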
Target sequence (Q07820 whole entry, looked up): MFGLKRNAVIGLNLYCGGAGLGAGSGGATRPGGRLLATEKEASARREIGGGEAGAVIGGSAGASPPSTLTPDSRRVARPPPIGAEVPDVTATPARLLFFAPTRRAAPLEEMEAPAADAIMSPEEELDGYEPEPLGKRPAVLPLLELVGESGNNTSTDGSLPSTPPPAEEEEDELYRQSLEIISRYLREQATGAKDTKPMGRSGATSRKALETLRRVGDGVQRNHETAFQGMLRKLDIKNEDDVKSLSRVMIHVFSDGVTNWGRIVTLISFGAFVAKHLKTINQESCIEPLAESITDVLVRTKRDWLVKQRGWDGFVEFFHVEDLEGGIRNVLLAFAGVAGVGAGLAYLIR
14-3-3 Bad PPI – disrupts binding of bovine 14-3-3 zeta to phospho-Bad peptide; TR-FRET 14-3-3zeta/Dy647-pBad peptide displacement, 1 h; inhibition, % at 21.7 µM; AID 781; 0.71% of 220,000 active; P63103;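 active = inhibition above about 70%, limit read from the data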;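 note: 0% = full 14-3-3 plus peptide FRET controls and 100% = background without 14-3-3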
Target sequence (P63103 whole entry, looked up): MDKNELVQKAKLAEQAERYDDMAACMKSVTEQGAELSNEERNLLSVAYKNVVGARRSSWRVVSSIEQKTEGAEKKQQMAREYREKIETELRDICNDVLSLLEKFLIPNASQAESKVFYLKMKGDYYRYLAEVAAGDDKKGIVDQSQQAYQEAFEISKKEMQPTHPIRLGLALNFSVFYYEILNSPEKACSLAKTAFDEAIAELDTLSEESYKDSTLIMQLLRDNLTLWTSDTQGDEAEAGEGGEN
Mcl1-Noxa inh – disrupts binding of human Mcl-1 to Noxa peptide; Q07820; TR-FRET Mcl-1/Noxa peptide binding, 2 h; inhibition, % at 21.7 µM; 1.5% of 220,000 active; AID 1022;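 active = compounds that cut the protein-peptide binding signal by more than 50% relative to plate controls in a single-dose test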;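 note: His-tagged Mcl-1 with rhodamine Noxa BH3 peptide and terbium anti-His antibody; 0% = Mcl-1 plus Noxa peptide wells and 100% = peptide-only wells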
Bim-Mcl-1 – human Bim-Mcl-1 interaction inhibition. Q07820. Bead-based flow cytometry, Bim peptide-Mcl-1 binding. inhibition, % at 10 µM. 0.1% of 190,000 active. AID 1009; in the data active = inhibition above about 40%;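 note: 0% = no compound tracer wells and 100% = peptide blocker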
Mcl1-Bid inh – Mcl-1/Bid interaction inhibition; TR-FRET Mcl-1/Bid-Dy647 peptide binding, 1536-well; 0.97% of 220,000 active; Q07820; inhibition, % at 21.7 µM;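 active = compounds that cut the binding signal by more than half at the single screening dose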;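 note: His-tagged Mcl-1 with europium anti-His antibody binding Bid BH3 peptide; 0% = Mcl-1 plus peptide wells and 100% = peptide-only wells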
* hit, by the source's call; [ ] = remark or other dose.

Results for COc1ccc(CC/C(=N\O)C2(O)CCCCC2)cc1 ?
MCL1 BIM primary: 6; 14-3-3 Bad PPI: 6; Mcl1-Noxa inh: -5; Bim-Mcl-1: -2; Mcl1-Bid inh: -23

How did CC(=O)Nc1ccc2nc(NC(=O)c3ccc([N+](=O)[O-])s3)sc2c1 do in these assays?
MCL1 BIM primary: 18; 14-3-3 Bad PPI: -92; Mcl1-Noxa inh: 73*; Mcl1-Bid inh: 18

Results for O=C(CSc1nc2ccccc2c(=O)n1Cc1ccco1)NCc1ccco1 ?
MCL1 BIM primary: 14; 14-3-3 Bad PPI: 88*[fluorescence artefact?]; Mcl1-Noxa inh: 38; Bim-Mcl-1: -3; Mcl1-Bid inh: -7

Results for CCOc1ccc(S(=O)(=O)N2CCCC(C(=O)NCc3ccccc3)C2)cc1 (stereo not given) ?
MCL1 BIM primary: 12

Results for COc1ccc(C2C(C(=O)Nc3ccc(F)cc3)=C(C)Nc3nc(CCCO)nn32)cc1 (stereo not given) ?
MCL1 BIM primary: -5; 14-3-3 Bad PPI: -5; Mcl1-Noxa inh: 5; Bim-Mcl-1: 0; Mcl1-Bid inh: -19

Results for O=C(O)CCCCCN1C(=O)/C(=C\c2ccc(-c3ccc(Cl)cc3)o2)SC1=S ?
MCL1 BIM primary: -3; 14-3-3 Bad PPI: 71*; Mcl1-Noxa inh: 105*; Mcl1-Bid inh: 90*

Results for CCCn1c(SCC(=O)NC2CCC(C)CC2)n[nH]c1=O (stereo not given) ?
MCL1 BIM primary: 48*

Results for COc1cc(/C=N/NC(=O)c2cc(-c3ccco3)nc3ccccc23)cc(OC)c1O ?
MCL1 BIM primary: 11; 14-3-3 Bad PPI: 7; Mcl1-Noxa inh: 82*; Mcl1-Bid inh: -23

How did CCOC(=O)c1c(C)[nH]c(C(=O)OCCOc2ccc(Cl)cc2)c1C do in these assays?
MCL1 BIM primary: 3; 14-3-3 Bad PPI: 3; Mcl1-Noxa inh: -2; Bim-Mcl-1: -1; Mcl1-Bid inh: -6

How did O=C(CSc1nc2ccc(Cl)cc2[nH]1)c1ccc2c(c1)OCO2 do in these assays?
MCL1 BIM primary: 3; 14-3-3 Bad PPI: 37; Mcl1-Noxa inh: 26; Bim-Mcl-1: -3; Mcl1-Bid inh: 3

Results for O=c1ccc2c(o1)/C(=C/C=C(Cl)Cl)CCC2 ?
MCL1 BIM primary: 8; 14-3-3 Bad PPI: 21; Mcl1-Noxa inh: 49; Bim-Mcl-1: 0; Mcl1-Bid inh: 59*

How did Nc1c(C(=O)Nc2nccs2)sc2nc(-c3cccs3)cc(C(F)(F)F)c12 do in these assays?
MCL1 BIM primary: 33; 14-3-3 Bad PPI: 10; Mcl1-Noxa inh: 32; Bim-Mcl-1: -3; Mcl1-Bid inh: 32

How did CCCCCSc1nnc(-c2ccccc2N)c(=O)[nH]1 do in these assays?
MCL1 BIM primary: -7; 14-3-3 Bad PPI: -13; Mcl1-Noxa inh: 20; Bim-Mcl-1: -5; Mcl1-Bid inh: 1

How did OC(CNCC(c1ccco1)N1CCCCC1)c1ccccc1 (stereo not given) do in these assays?
MCL1 BIM primary: 0; 14-3-3 Bad PPI: 58; Mcl1-Noxa inh: 21; Bim-Mcl-1: 1; Mcl1-Bid inh: 63*

What do the screens show for `COC(=O)C1c2ccccc2-c2ccccc21`?
14-3-3 Bad PPI: 78*; Mcl1-Noxa inh: 10; Bim-Mcl-1: -1; Mcl1-Bid inh: 6

How did COc1cc(CNC(=O)CCC(=O)N2C[C@H]3C[C@H](C2)c2cccc(=O)n2C3)cc(OC)c1OC do in these assays?
MCL1 BIM primary: 2

What do the screens show for `CCOc1ccc(CNC(=S)N/N=C/c2cccnc2)cc1`?
MCL1 BIM primary: 5; 14-3-3 Bad PPI: -15; Mcl1-Noxa inh: 14; Bim-Mcl-1: -3; Mcl1-Bid inh: -31

How did Cc1ccc(C2C(/C=C3/SC(=S)NC3=O)=C(c3cccs3)Oc3ccccc32)cc1 (stereo not given) do in these assays?
MCL1 BIM primary: -22; 14-3-3 Bad PPI: 1; Mcl1-Noxa inh: 90*; Bim-Mcl-1: 4; Mcl1-Bid inh: 2

Results for Cc1ccc(NC(=O)CC2S/C(=N/N=C/c3c[nH]c4ccccc34)NC2=O)cc1 (stereo not given) ?
MCL1 BIM primary: 7; 14-3-3 Bad PPI: 11; Mcl1-Noxa inh: 48; Bim-Mcl-1: 25; Mcl1-Bid inh: 57*

What do the screens show for `CCN(Cc1nc2ccccc2c(=O)[nH]1)Cc1nc2ccsc2c(=O)[nH]1`?
MCL1 BIM primary: 1; 14-3-3 Bad PPI: -14; Mcl1-Noxa inh: -66; Bim-Mcl-1: 0; Mcl1-Bid inh: -75

What do the screens show for `CCOc1ccc(C2C=C(c3ccc(F)cc3)Nc3ncnn32)cc1` (stereo not given)?
MCL1 BIM primary: 45*; 14-3-3 Bad PPI: 4; Mcl1-Noxa inh: -11; Bim-Mcl-1: 0; Mcl1-Bid inh: -61

How did CC1CCC2(CC1)SCC(=O)N2c1ccc(F)cc1 (stereo not given) do in these assays?
MCL1 BIM primary: 5; 14-3-3 Bad PPI: 6; Mcl1-Noxa inh: -9; Mcl1-Bid inh: -21

How did COCCN(CC(=O)Nc1ccccc1C(F)(F)F)C(=O)/C=C/c1cc(Cl)c2c(c1)OCO2 do in these assays?
MCL1 BIM primary: -9

Results for CCN(c1ccc(NC(=O)COC(=O)/C=C/c2cccs2)cc1)C(C)C ?
MCL1 BIM primary: -6; 14-3-3 Bad PPI: 2; Mcl1-Noxa inh: 84*; Bim-Mcl-1: -1; Mcl1-Bid inh: -32

Results for CCCC1c2ccc(C)n2CCN1C(=O)Nc1ccccc1Cl (stereo not given) ?
MCL1 BIM primary: 45*; 14-3-3 Bad PPI: 1; Mcl1-Noxa inh: 4; Bim-Mcl-1: -7; Mcl1-Bid inh: -41

Results for Cc1oc2cc(O)ccc2c(=O)c1-c1cnn(-c2ccccc2)c1 ?
MCL1 BIM primary: 10; Mcl1-Noxa inh: -14; Bim-Mcl-1: -1; Mcl1-Bid inh: -58

What do the screens show for `COC(=O)c1ccccc1Nc1cc(C)nc2nc(C)nn12`?
MCL1 BIM primary: 4; 14-3-3 Bad PPI: -1; Mcl1-Noxa inh: 2; Bim-Mcl-1: -4; Mcl1-Bid inh: 1

What do the screens show for `COC(=O)CCC(=O)OC1(C)C(=O)C2=CN(CCN3CCOCC3)C(c3ccc(OC)cc3)=CC2=C(Br)C1=O` (stereo not given)?
MCL1 BIM primary: 21; 14-3-3 Bad PPI: -2; Mcl1-Noxa inh: 18; Mcl1-Bid inh: -79

Results for O=c1c2c(nc3cc(-c4ccccc4)[nH]n13)CCS2 ?
MCL1 BIM primary: 7; 14-3-3 Bad PPI: -22; Mcl1-Noxa inh: 61*; Bim-Mcl-1: 0; Mcl1-Bid inh: -82

What do the screens show for `CCN(CC)C(=O)C1CCCN(Cc2ccccc2)C1` (stereo not given)?
MCL1 BIM primary: 12; 14-3-3 Bad PPI: 80*; Mcl1-Noxa inh: 24; Bim-Mcl-1: -4; Mcl1-Bid inh: 45

Results for CCN1/C(=C/c2ccc3cc(C)ccc3[n+]2C)Sc2ccc3sccc3c21 ?
14-3-3 Bad PPI: 0; Mcl1-Noxa inh: 60*; Bim-Mcl-1: 38; Mcl1-Bid inh: -28

How did CCS(=O)(=O)NCc1ccc2c(c1)cc(C)n2C do in these assays?
MCL1 BIM primary: 4; 14-3-3 Bad PPI: 6; Mcl1-Noxa inh: 32; Bim-Mcl-1: 0; Mcl1-Bid inh: 70*

How did CCN(CC)C(=O)Cn1c(=O)n(CCC(=O)Nc2ccc(F)cc2)c(=O)c2sccc21 do in these assays?
MCL1 BIM primary: 9

How did COc1ccc2[nH]c3c(c2c1)CCN1C(=O)N([C@@H](C)C(=O)NCc2ccco2)C(=O)[C@]31C do in these assays?
MCL1 BIM primary: 7
